In PubChem BioAssay (EPA / NIEHS):
Records with an inconclusive call do not appear. The source made the active and inactive calls. The calls were made as follows: active = hit-call score of the fitted dose curve at least 0.9, where 1 is the maximum; inconclusive = response in the unintended direction; inactive = score below 0.9.

Assay: ACEA_AR_antagonist_AUC_viability: ACEA Biosciences xCELLigence Real-Time Cell Analysis on Androgen Receptor Antagonism for Viability (AID 2283776);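 also: 22Rv1 human prostate cancer cells growing on impedance electrode plates; area under impedance growth curve at 80 h after dosing as viability; hits lower the growth signal relative to DMSO meaning cytotoxicity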
Procedure, shortened: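 Impedance read-out (RT-CES): area under growth curve at 80 h post-dose, loss of signal scored vs DMSO baseline. 22Rv1 cells; 8-pt 1:4 series, top 100 uM final, ≤0.5% DMSO; biological duplicate.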

Compound	outcome
CCOC(=O)c1ccc(C)cc1	inactive
CCCCCC[C@@H](O)C/C=C\CCCCCCCC(=O)OCC(O)CO (some centres undefined)	inactive
CCCCCC(=O)OCC	inactive
CC(C)=CCCC(C)=CC#N	inactive
CCCCCCO	inactive
Cc1ccc(C)c(OCCCC(C)(C)C(=O)O)c1	inactive
COc1cc(O)c(C(=O)c2ccccc2)cc1S(=O)(=O)O	inactive

Assay: ACEA_ER_AUC_viability: ACEA Biosciences xCELLigence Real-Time Cell Analysis on Estrogen Receptor Agonism for Viability (AID 2283782);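 also: continuous compound exposure with impedance area under curve over 80 h; hit means loss of impedance signal meaning reduced cell growth or viability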
Procedure, shortened: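 T47D cells preconditioned in phenol red-free RPMI with charcoal-stripped FBS, then dosed with 8-point 1:4 series from 100 uM (up to 0.5% DMSO). Impedance monitored up to ~80 h; area-under-curve loss versus DMSO taken as viability.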

Compound	outcome	AC50
CCCC1CCCC(=O)O1 (centres undefined)	inactive	–
CC(C)CC(=O)OCc1ccccc1	–	50 µM (active)
CCOC(=O)c1ccc(C)cc1	inactive	–
C=CC(=O)NC(C)(C)C	inactive	–
CC1C(C)(C)C2=C(C(=O)CCC2)C1(C)C (centres undefined)	inactive	–
CCN1CCCC1=O	inactive	–
CC(C)c1cccc(C(C)C)c1N	inactive	–
C=C(C)OC(C)=O	inactive	–
Cn1ccnc1	inactive	–
O=C(Oc1ccccc1)c1ccccc1C(=O)Oc1ccccc1	–	86.1 µM (active)
C1CCSC1	inactive	–
CC(c1cc(C(C)(C)C)cc(C(C)(C)C)c1O)c1cc(C(C)(C)C)cc(C(C)(C)C)c1O	inactive	–
C=CC(=O)OCCCCCCOC(=O)C=C	–	85.3 µM (active)
CCCCCCCC(=O)OCC	inactive	–
CCCCCC[C@@H](O)C/C=C\CCCCCCCC(=O)OCC(O)CO (some centres undefined)	inactive	–
CCCCOC(=O)CCC(C)=O	inactive	–
CCCCCC(=O)OCC	inactive	–
N=C1C=CC(=C(c2ccc(N)cc2)c2ccc(N)cc2)C=C1	–	34.5 µM (active)
c1ccc2c(c1)[nH]c1ccccc12	–	36.4 µM (active)
Nc1ncnc2nc[nH]c12	inactive	–
O=C1CCCCCCCCCCC1	inactive	–
CC(C)CCCCCOC(=O)CS	inactive	–
